Experimental data published in PubChem BioAssay (EPA / NIEHS).
Several values for one entry are separate records, joined by “and”; a condition that tells them apart may be missing. Identical values can stand only once. A structure can be active in one record and inactive in another. Activity calls are given as the source filed them. How the source made its calls: active means hit-call score of the fitted dose curve at least 0.9, where 1 is the maximum; inactive means score below 0.9.

Columns and labels:
[1] = BSK_CASM3C_SRB: Viability Assessment in the BioMAP Diversity Plus: CASM3C Assay (AID 2283050); details: primary human coronary artery smooth muscle cells;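 further: total protein by SRB staining as cytotoxicity measure in parallel cultures; cells exposed to compound for 24 h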
[2] = read-out: Thrombomodulin, THBD (gene 7056); assay: BSK_CASM3C_Thrombomodulin: BioMAP Diversity Plus: CASM3C Assay for Thrombomodulin Biomarker Activity (AID 2283051); details: primary human coronary artery smooth muscle cells; actives raise or lower the signal;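 further: thrombomodulin protein level measured by ELISA 24 h after dosing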
[3] = read-out: Tissue Factor, F3 (gene 2152); assay: BSK_CASM3C_TissueFactor: BioMAP Diversity Plus: CASM3C Assay for Tissue Factor Biomarker Activity (AID 2283052); details: primary human coronary artery smooth muscle cells; actives raise or lower the signal;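 further: cell surface tissue factor protein level read by ELISA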
[4] = read-out: Interferon-gamma inducible Protein 10 (IP10), CXCL10 (gene 3627); assay: BSK_hDFCGF_IP10: BioMAP Diversity Plus: hDFCGF Assay for Interferon-gamma inducible Protein 10 (IP10) Biomarker Activity (AID 2283053); details: primary human foreskin fibroblasts; actives raise or lower the signal
Outline: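 Primary foreskin fibroblasts, human; 24 h compound exposure; IP-10 by ELISA; bidirectional fit vs DMSO.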

[5] = read-out: Urokinase-type plasminogen activator receptor (uPAR), PLAUR (gene 5329); assay: BSK_CASM3C_uPAR: BioMAP Diversity Plus: CASM3C Assay for Urokinase-type plasminogen activator receptor (uPAR) Biomarker Activity (AID 2283054); details: primary human coronary artery smooth muscle cells; actives raise or lower the signal;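 further: cell-surface uPAR protein level quantified by ELISA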
[6] = read-out: Vascular cell adhesion molecule 1 (VCAM1), VCAM1 (gene 7412); assay: BSK_CASM3C_VCAM1: BioMAP Diversity Plus: CASM3C Assay for Vascular cell adhesion molecule 1 (VCAM1) Biomarker Activity (AID 2283055); details: primary human coronary artery smooth muscle cells; actives raise or lower the signal;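 further: VCAM-1 protein level quantified by ELISA on the cells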
[7] = read-out: Collagen III, COL3A1 (gene 1281); assay: BSK_hDFCGF_CollagenIII: BioMAP Diversity Plus: hDFCGF Assay for Collagen III Biomarker Activity (AID 2283056); details: primary human foreskin fibroblasts; actives raise or lower the signal
Outline: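 ELISA readout of Collagen III in human dermal (foreskin) fibroblasts, taken 24 h post-treatment. Gain or loss relative to DMSO vehicle fitted in both directions.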

[8] = read-out: Epidermal growth factor receptor (EGFR), EGFR (gene 1956); assay: BSK_hDFCGF_EGFR: BioMAP Diversity Plus: hDFCGF Assay for Epidermal growth factor receptor (EGFR) Biomarker Activity (AID 2283057); details: primary human foreskin fibroblasts; actives raise or lower the signal
Outline: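 hDFCGF system, primary human foreskin fibroblasts; compound 24 h; EGFR measured by ELISA; DMSO = negative control/baseline; bidirectional fitting.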

[9] = read-out: Interleukin-8 (IL8), CXCL8 (gene 3576); assay: BSK_hDFCGF_IL8: BioMAP Diversity Plus: hDFCGF Assay for Interleukin-8 (IL8) Biomarker Activity (AID 2283058); details: primary human foreskin fibroblasts; actives raise or lower the signal
Outline: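 IL-8 levels read by ELISA at 24 hours after dosing human skin fibroblast cultures. Parallel SRB staining assessed overt cytotoxicity, and gain or loss of signal was fitted against DMSO control.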

[10] = BSK_hDFCGF_Proliferation: Cell Proliferation Assessment in the BioMAP Diversity Plus: hDFCGF Assay (AID 2283059); details: primary human foreskin fibroblasts;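 further: curves fitted for both rise and fall of signal versus DMSO baseline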
Outline: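 Primary human foreskin fibroblasts, sub-confluent; […]; 10% TCA fix, 0.1% SRB stain, A560 total protein. Gain/loss fitted bidirectionally vs DMSO control.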

[11] = read-out: Macrophage colony-stimulating factor (MCSF), CSF1 (gene 1435); assay: BSK_hDFCGF_MCSF: BioMAP Diversity Plus: hDFCGF Assay for Macrophage colony-stimulating factor (MCSF) Biomarker Activity (AID 2283060); details: primary human foreskin fibroblasts; actives raise or lower the signal
Outline: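 M-CSF levels read by ELISA at 24 h post-dosing in human skin fibroblasts. Parallel cultures stained with SRB assessed cytotoxicity at the same time point; response fitted in both directions against the DMSO baseline.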

[12] = BSK_hDFCGF_SRB: Viability Assessment in the BioMAP Diversity Plus: hDFCGF Assay (AID 2283061); details: primary human foreskin fibroblasts;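 further: cells exposed to compound for 24 h before the read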
Outline: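 Viability was read as total protein: after 10% TCA fixation, wells were stained with 0.1% sulforhodamine B and read at 560 nm. Primary human foreskin fibroblasts were dosed for 24 h, with bidirectional fitting versus DMSO.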

[13] = read-out: TIMP metallopeptidase inhibitor 1 (TIMP1), TIMP1 (gene 7076); assay: BSK_hDFCGF_TIMP1: BioMAP Diversity Plus: hDFCGF Assay for TIMP metallopeptidase inhibitor 1 (TIMP1) Biomarker Activity (AID 2283062); details: primary human foreskin fibroblasts; actives raise or lower the signal
Outline: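 TIMP-1 measured by ELISA 24 h after chemical dosing of primary human skin fibroblasts, with gain or loss fitted relative to DMSO. Parallel SRB staining (560 nm) monitored overt cytotoxicity.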

[14] = read-out: Monokine induced gamma interferon (MIG), CXCL9 (gene 4283); assay: BSK_hDFCGF_MIG: BioMAP Diversity Plus: hDFCGF Assay for Monokine induced gamma interferon (MIG) Biomarker Activity (AID 2283063); details: primary human foreskin fibroblasts; actives raise or lower the signal
Outline: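 Human primary foreskin fibroblasts in the hDFCGF system, exposed to test chemical for 24 h; MIG measured by ELISA. Bidirectional curve fitting against DMSO negative control as activity baseline.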

[15] = read-out: Matrix Metallopeptidase 1 (MMP1), MMP1 (gene 4312); assay: BSK_hDFCGF_MMP1: BioMAP Diversity Plus: hDFCGF Assay for Matrix Metallopeptidase 1 (MMP1) Biomarker Activity (AID 2283064); details: primary human foreskin fibroblasts; actives raise or lower the signal
Outline: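 Primary human foreskin fibroblasts exposed to chemicals for 24 h; MMP1 measured by ELISA. Cytotoxicity tracked by SRB staining in parallel cultures; bidirectional fit relative to DMSO.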

[16] = read-out: Vascular cell adhesion molecule 1 (VCAM1), VCAM1 (gene 7412); assay: BSK_hDFCGF_VCAM1: BioMAP Diversity Plus: hDFCGF Assay for Vascular cell adhesion molecule 1 (VCAM1) Biomarker Activity (AID 2283065); details: primary human foreskin fibroblasts; actives raise or lower the signal;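 on AC50: VCAM-1 protein level quantified by ELISA after 24 h chemical exposure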
Outline: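 ELISA readout of VCAM-1 on human dermal fibroblast primary cultures, 24 h after chemical exposure. Gain or loss of signal fitted in both directions against DMSO baseline.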

[17] = read-out: Plasminogen activator inhibitor-1 (PAI1), SERPINE1 (gene 5054); assay: BSK_hDFCGF_PAI1: BioMAP Diversity Plus: hDFCGF Assay for Plasminogen activator inhibitor-1 (PAI1) Biomarker Activity (AID 2283066); details: primary human foreskin fibroblasts; actives raise or lower the signal
Outline: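 Primary dermal fibroblasts (human foreskin), hDFCGF system; compound 24 h; PAI-1 by ELISA; bidirectional fit vs DMSO control.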

[18] = read-out: Intercellular Adhesion Molecule 1 (ICAM1), ICAM1 (gene 3383); assay: BSK_KF3CT_ICAM1: BioMAP Diversity Plus: KF3CT Assay for Intercellular Adhesion Molecule 1 (ICAM1) Biomarker Activity (AID 2283067); details: primary human keratinocytes with fibroblasts; actives raise or lower the signal
Outline: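 Cell-surface ICAM-1 was measured by ELISA 24 h after dosing primary human skin keratinocytes co-cultured with fibroblasts. Parallel SRB staining tracked overt cytotoxicity. Gain or loss of signal was fitted relative to DMSO.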

[19] = read-out: Interferon-gamma inducible Protein 10 (IP10), CXCL10 (gene 3627); assay: BSK_KF3CT_IP10: BioMAP Diversity Plus: KF3CT Assay for Interferon-gamma inducible Protein 10 (IP10) Biomarker Activity (AID 2283068); details: primary human keratinocytes with fibroblasts; actives raise or lower the signal
Outline: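 In a primary skin co-culture of keratinocytes and fibroblasts, IP-10 is quantified by ELISA at 24 h after dosing. SRB staining of parallel wells monitors overt toxicity. Curves are fitted both directions against DMSO.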

[20] = BSK_KF3CT_SRB: Viability Assessment in the BioMAP Diversity Plus: KF3CT Assay (AID 2283069); details: primary human keratinocytes with fibroblasts;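 further: total protein by sulforhodamine B staining as a cytotoxicity measure; read 24 h after compound addition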
Outline: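 Human keratinocyte and foreskin fibroblast co-culture exposed to chemical for 24 h. Total protein measured in parallel cultures by 0.1% sulforhodamine B staining after 10% TCA fixation, read at 560 nm; bidirectional fit relative to DMSO.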

Measured: AC50

C=CC/C=C/C/C=C/C/C=C/C
active: [15] 16 nM | [17] 141 nM
inactive: all other assays above

O=C(O)C(F)(F)C(F)(F)C(F)(F)C(F)(F)F
not listed: [18]
inactive: all other assays above

O=C(O)C(F)(F)C(F)(F)C(F)(F)C(F)(F)C(F)(F)C(F)(F)C(F)(F)C(F)(F)C(F)(F)C(F)(F)C(F)(F)C(F)(F)C(F)(F)F
active: [4] 5.35 µM
inactive: [1] | [2] | [3] | [4] | [5] | [6] | [8] | [9] | [10] | [11] | [12] | [13] | [14] | [15] | [16] | [17] | [18] | [19] | [20]

O=C(O)C(F)(F)C(F)(F)C(F)(F)C(F)(F)C(F)(F)C(F)(F)C(F)(F)C(F)(F)C(F)(F)C(F)F
active: [4] 18.3 µM and 12.8 µM | [7] 3.34 µM and 8.08 µM | [10] 15.8 µM and 18.9 µM | [11] 11 µM | [12] 54 µM and 7.25 µM | [14] 9.87 µM and 5.95 µM | [16] 15.3 µM and 5.95 µM | [17] 45.6 µM and 46 µM | [19] 27.6 µM and 23.7 µM | [20] 52.4 µM and 49.3 µM
inactive: [1] | [2] | [3] | [5] | [6] | [8] | [9] | [11] | [13] | [15]

CCCCC(CC)COP(=O)(O)OCC(CC)CCCC (stereo not given)
inactive: [1] | [2] | [3] | [5] | [6] | [8] | [9] | [13] | [14] | [20]
active: [4] 24.9 µM and 28.3 µM | [6] 0.988 µM | [8] 20 µM | [10] 32.9 µM and 34.6 µM | [11] 33.9 µM and 31.3 µM | [12] 30.6 µM and 29.9 µM | [13] 30.8 µM | [14] 31.6 µM | [15] 12 µM and 13.7 µM | [16] 37.6 µM and 32 µM | [17] 27.5 µM and 33.5 µM | [19] 26.5 µM and 27.2 µM

FC(F)(F)C(F)(F)C(F)(F)C(F)(F)C(F)(F)CCI
active: [4] 22.2 µM | [10] 32.1 µM and 31.2 µM | [11] 23.4 µM | [14] 30 µM | [15] 8910 nM | [16] 38.6 µM and 32.6 µM
inactive: [1] | [2] | [3] | [4] | [5] | [6] | [8] | [9] | [11] | [12] | [13] | [14] | [15] | [17] | [19] | [20]

N=C(N)C(F)(F)C(F)(F)C(F)(F)C(F)(F)C(F)(F)C(F)(F)C(F)(F)F
inactive: [1] | [2] | [3] | [5] | [6] | [8] | [9] | [12] | [13] | [14] | [15] | [18] | [19] | [20]
active: [4] 42.9 µM and 50.1 µM | [7] 10.9 µM and 10.7 µM | [8] 53.9 µM | [10] 39.7 µM and 54.7 µM | [11] 40.9 µM and 37.2 µM | [12] 54.4 µM | [14] 46 µM | [16] 30 µM and 18 µM | [17] 55.3 µM and 54.2 µM

CCCCNc1ccccc1
inactive: all assays above

CCc1c(Br)c(Br)c(Br)c(Br)c1Br
active: [3] 4.48 µM
not listed: [18]
inactive: all other assays above
